Source: PubChem BioAssay (EPA / NIEHS)
Calls of active or inactive are those of the source. The calls were made as follows: active = hit-call score of the fitted dose curve at least 0.9, where 1 is the maximum; inactive = score below 0.9.

Key:
[1] = ATG_CRE_CIS: Attagene CIS-FACTORIAL HepG2 Assay for human cAMP Responsive Element (CRE) binding protein 3 (AID 2282926); conditions: HepG2 CRE cis-reporter, Attagene multiplexed mRNA; actives raise or lower the signal
Outline: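 Transfected HepG2 were treated for 24 hours, then RNA was extracted and reporter cDNA amplified with sequence-specific primers. Labelled fragments were separated by capillary electrophoresis, and the CRE signal was fitted bidirectionally with DMSO as baseline.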

[2] = biological target: CCAAT/enhancer-binding protein beta (Homo sapiens) (UniProt P17676); experiment: ATG_C_EBP_CIS: Attagene CIS-FACTORIAL HepG2 Assay for human CCAAT/Enhancer Binding Protein (C/EBP) beta (AID 2282927); conditions: HepG2 Attagene cis-factorial transcription factor reporter; actives raise or lower the signal
Chain of CCAAT/enhancer-binding protein beta (Homo sapiens) (P17676 whole entry, looked up, the tested form may be a part): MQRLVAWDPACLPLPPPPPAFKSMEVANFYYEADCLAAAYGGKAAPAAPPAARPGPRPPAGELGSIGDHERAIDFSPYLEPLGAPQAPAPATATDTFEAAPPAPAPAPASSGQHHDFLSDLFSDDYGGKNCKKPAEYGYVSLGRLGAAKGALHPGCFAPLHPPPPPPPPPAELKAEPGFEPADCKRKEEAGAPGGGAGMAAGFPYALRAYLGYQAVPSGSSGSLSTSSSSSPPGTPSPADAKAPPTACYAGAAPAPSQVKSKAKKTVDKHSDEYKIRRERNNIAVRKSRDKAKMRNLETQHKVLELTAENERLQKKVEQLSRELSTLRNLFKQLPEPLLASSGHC
Outline: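 Endogenous C/EBPb-driven reporter transcripts measured in transfected human HepG2 cells at 24 h via RT-PCR and capillary electrophoresis of labelled fragments. Activity fitted in both directions relative to DMSO baseline.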

[3] = ATG_CMV_CIS: Attagene CIS-FACTORIAL HepG2 Assay for human CMV (Internal Marker) (AID 2282928); conditions: HepG2 CMV promoter reporter, transcription factor profiling; actives raise or lower the signal;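 also: endpoint acts as a background internal control marker rather than a target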
Outline: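 CMV internal-marker background readout in transiently transfected HepG2 cells bearing cis-regulated reporter units. Reporter mRNA is measured 24 h after dosing by RT-PCR and capillary electrophoresis, with bidirectional fitting against DMSO.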

[4] = ATG_DR4_LXR_CIS: Attagene CIS-FACTORIAL HepG2 Assay for human Liver X Receptor (LXR), DR4 submotif (AID 2282929); conditions: HepG2 Attagene DR4 cis-reporter, mRNA transcription; actives raise or lower the signal
Outline: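 After transient transfection with multiplexed cis-promoter reporter units, HepG2 cells received test chemicals for 24 h. Reporter mRNA induction, detected by fluorescence after RT-PCR and capillary electrophoresis, was scored relative to DMSO.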

[5] = biological target: Aryl hydrocarbon receptor (Homo sapiens) (UniProt P35869); experiment: ATG_Ahr_CIS: Attagene CIS-FACTORIAL HepG2 Assay for human Aryl Hydrocarbon Receptor (Ahr) (AID 2282930); conditions: HepG2 AhR cis-factorial reporter transcription; actives raise or lower the signal
Chain of Aryl hydrocarbon receptor (Homo sapiens) (P35869 whole entry, looked up): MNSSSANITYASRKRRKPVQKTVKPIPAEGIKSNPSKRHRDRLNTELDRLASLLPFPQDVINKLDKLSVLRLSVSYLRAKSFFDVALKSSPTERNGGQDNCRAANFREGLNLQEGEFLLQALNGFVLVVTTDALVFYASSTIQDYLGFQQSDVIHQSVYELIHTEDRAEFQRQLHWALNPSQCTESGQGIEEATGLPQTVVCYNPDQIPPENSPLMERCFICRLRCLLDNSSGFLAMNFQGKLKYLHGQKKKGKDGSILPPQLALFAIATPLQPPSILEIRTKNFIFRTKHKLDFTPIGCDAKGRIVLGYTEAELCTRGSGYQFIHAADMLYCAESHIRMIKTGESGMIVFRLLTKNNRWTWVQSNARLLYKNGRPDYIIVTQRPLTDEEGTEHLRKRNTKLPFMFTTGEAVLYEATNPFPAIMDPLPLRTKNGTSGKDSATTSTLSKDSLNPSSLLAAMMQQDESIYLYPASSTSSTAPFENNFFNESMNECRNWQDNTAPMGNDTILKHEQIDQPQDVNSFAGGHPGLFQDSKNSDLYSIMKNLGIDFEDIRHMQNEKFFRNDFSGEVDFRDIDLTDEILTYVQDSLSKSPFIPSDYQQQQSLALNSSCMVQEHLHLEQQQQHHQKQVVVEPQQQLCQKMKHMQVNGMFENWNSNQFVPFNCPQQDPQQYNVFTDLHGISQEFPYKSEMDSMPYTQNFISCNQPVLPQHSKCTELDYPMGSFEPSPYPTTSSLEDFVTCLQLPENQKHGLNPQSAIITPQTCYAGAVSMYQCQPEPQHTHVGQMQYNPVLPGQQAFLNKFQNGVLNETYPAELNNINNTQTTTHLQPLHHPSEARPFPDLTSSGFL
Outline: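 Reporter mRNA levels, quantified by RT-PCR and fluorescent capillary electrophoresis, reflect endogenous AhR transcriptional activity in HepG2 cells carrying transfected cis-promoter reporter constructs. Readout at 24 h post-dose; gain or loss fitted against DMSO baseline.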

[6] = ATG_AP_2_CIS: Attagene CIS-FACTORIAL HepG2 Assay for human Activator Protein 2 (AP-2) (AID 2282932); conditions: HepG2 AP-2 cis-reporter, Attagene transcription factor profiling; actives raise or lower the signal
Outline: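 HepG2, transient MRTU transfection, cis-regulated reporters; 24 h compound exposure; RNA isolated, RT-PCR, 6-FAM labelling, HpaI digest, CE fluorescence. DMSO = negative control/baseline, bidirectional fit.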

[7] = ATG_BRE_CIS: Attagene CIS-FACTORIAL HepG2 Assay for human Bone Morphogenetic Protein (BMP) Response Element (BRE) (AID 2282933); conditions: HepG2 BMP response element reporter, Attagene transcription factor profiling; actives raise or lower the signal
Outline: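 Fluorescence-labelled reporter cDNA fragments, separated by capillary electrophoresis, gave the signal for this component of a 52-readout multiplex. HepG2 cells were transfected, exposed to chemicals for 24 h, and compared with DMSO using bidirectional fitting.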

[8] = biological target: Retinoic acid receptor alpha (Homo sapiens) (UniProt P10276); experiment: ATG_DR5_RAR_CIS: Attagene CIS-FACTORIAL HepG2 Assay for human Retinoic Acid Receptor Alpha (RARE), DR5 submotif (AID 2282934); conditions: HepG2 Attagene cis-factorial RARE DR5 reporter, mRNA; actives raise or lower the signal;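 as to AC50: reporter responds to endogenous RAR alpha beta and gamma in HepG2 not RARA alone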
Chain of Retinoic acid receptor alpha (Homo sapiens) (P10276 whole entry, looked up): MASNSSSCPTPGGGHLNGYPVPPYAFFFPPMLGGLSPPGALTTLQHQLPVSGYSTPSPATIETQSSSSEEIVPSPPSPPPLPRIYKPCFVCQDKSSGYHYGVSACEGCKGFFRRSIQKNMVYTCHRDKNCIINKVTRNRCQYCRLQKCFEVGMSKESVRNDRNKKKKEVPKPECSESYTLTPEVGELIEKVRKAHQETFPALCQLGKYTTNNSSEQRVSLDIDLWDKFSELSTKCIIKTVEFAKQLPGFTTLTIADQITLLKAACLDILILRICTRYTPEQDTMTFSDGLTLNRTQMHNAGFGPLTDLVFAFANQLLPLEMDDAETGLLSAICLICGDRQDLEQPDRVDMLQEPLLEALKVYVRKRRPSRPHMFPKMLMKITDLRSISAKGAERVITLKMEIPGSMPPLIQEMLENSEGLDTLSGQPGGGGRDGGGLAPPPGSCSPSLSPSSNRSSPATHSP
Outline: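 Reporter transcripts from a DR5-regulated unit, measured via RT-PCR plus capillary electrophoresis, reflect endogenous RAR activity in transiently transfected human HepG2 liver cells. Exposure lasted 24 h; gain or loss of signal scored against DMSO.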

[9] = biological target: Transcription factor E2F1 (Homo sapiens) (UniProt Q01094); experiment: ATG_E2F_CIS: Attagene CIS-FACTORIAL HepG2 Assay for human E2F Transcription Factor 1 (AID 2282935); conditions: HepG2 Attagene cis-reporter, E2F reporter RNA transcripts; actives raise or lower the signal
Chain of Transcription factor E2F1 (Homo sapiens) (Q01094 whole entry, looked up): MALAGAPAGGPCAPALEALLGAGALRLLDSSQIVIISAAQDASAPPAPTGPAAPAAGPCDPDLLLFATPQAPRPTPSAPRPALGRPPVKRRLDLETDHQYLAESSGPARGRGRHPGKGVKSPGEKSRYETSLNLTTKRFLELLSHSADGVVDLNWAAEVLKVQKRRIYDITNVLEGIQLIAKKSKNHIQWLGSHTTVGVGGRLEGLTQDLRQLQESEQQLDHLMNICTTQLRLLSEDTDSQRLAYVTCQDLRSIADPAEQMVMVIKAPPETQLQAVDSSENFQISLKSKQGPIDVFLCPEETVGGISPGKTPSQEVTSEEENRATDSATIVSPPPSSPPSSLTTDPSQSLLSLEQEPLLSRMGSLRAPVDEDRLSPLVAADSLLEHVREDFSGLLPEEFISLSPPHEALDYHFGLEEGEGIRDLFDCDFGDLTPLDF
Outline: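 Cis-element reporter mRNA induction in transiently transfected HepG2, 24 h exposure. Activity fitted in both directions relative to DMSO negative control.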

[10] = ATG_E_Box_CIS: Attagene CIS-FACTORIAL HepG2 Assay for human Enhancer Box (E-box) (AID 2282936); conditions: HepG2 E-box cis-reporter transcription, actives raise or lower the signal
Outline: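 Cells: HepG2 (human liver), transient MRTU transfection. Exposure 24 h. RNA → oligo(dT) RT → PCR → 6-FAM label → HpaI → CE. Activity fitted both directions relative to DMSO.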

[11] = ATG_M_61_CIS: Attagene CIS-FACTORIAL HepG2 Assay for M61 Transcription Factor (Internal Marker) (AID 2282937); conditions: HepG2 Attagene CIS-FACTORIAL M61 internal marker reporter; actives raise or lower the signal
Outline: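 Using transiently transfected HepG2 liver cells, reporter transcript levels were assessed 24 h post-dosing by RT-PCR and capillary electrophoresis. Changes in either direction were fitted relative to DMSO controls.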

[12] = ATG_M_19_CIS: Attagene CIS-FACTORIAL HepG2 Assay for M19 Transcription Factor (Internal Marker) (AID 2282939); conditions: HepG2 Attagene CIS-FACTORIAL M19 internal marker reporter; actives raise or lower the signal
Outline: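 HepG2, MRTU transient transfection, 24 h dosing. Total RNA → RT-PCR → 6-FAM primer extension → HpaI digest → CE fluorescence. Bidirectional curve fit, DMSO negative control.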

[13] = ATG_Ets_CIS: Attagene CIS-FACTORIAL HepG2 Assay for human Erythroblast Transformation Specific (ETS) (AID 2282941); conditions: HepG2 ETS cis-reporter transcription, actives raise or lower the signal
Outline: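 HepG2 cells transfected with multiple cis-regulated reporter units measuring endogenous ETS-driven transcription, 24 h after dosing. Reporter mRNA quantified by RT-PCR with capillary electrophoresis; bidirectional fit relative to DMSO.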

[14] = biological target: Hepatocyte nuclear factor 3-beta (Homo sapiens) (UniProt Q9Y261); experiment: ATG_FoxA2_CIS: Attagene CIS-FACTORIAL HepG2 Assay for human Forkhead box A2 (FOXA2) (AID 2282942); conditions: HepG2 cis-reporter transcription factor activity, 24 h; actives raise or lower the signal
Chain of Hepatocyte nuclear factor 3-beta (Homo sapiens) (Q9Y261 whole entry, looked up, the tested form may be a part): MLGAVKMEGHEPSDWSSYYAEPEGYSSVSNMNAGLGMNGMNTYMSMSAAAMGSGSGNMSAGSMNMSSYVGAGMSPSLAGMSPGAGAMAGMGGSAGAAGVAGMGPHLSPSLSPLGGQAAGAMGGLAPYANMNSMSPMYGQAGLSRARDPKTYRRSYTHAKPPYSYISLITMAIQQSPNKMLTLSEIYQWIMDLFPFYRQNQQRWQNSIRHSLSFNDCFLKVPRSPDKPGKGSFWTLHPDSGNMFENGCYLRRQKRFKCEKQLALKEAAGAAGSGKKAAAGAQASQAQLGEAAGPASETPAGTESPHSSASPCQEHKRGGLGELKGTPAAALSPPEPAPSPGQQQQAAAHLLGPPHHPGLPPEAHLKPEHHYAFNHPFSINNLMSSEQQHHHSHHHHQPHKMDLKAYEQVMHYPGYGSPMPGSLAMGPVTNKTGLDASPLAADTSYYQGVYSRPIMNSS
Outline: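 Fluorescence signal of reporter cDNA fragments, separated by capillary electrophoresis, reflects endogenous transcription factor activity in transfected HepG2 after 24 h. Both increases and decreases fitted against DMSO.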

[15] = ATG_FoxO_CIS: Attagene CIS-FACTORIAL HepG2 Assay for human Forkhead box O (FoxO) (AID 2282943); conditions: HepG2 Attagene cis-reporter, FoxO element, mRNA; actives raise or lower the signal
Outline: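 Endogenous transcription factor activity read from multiplexed cis-promoter reporter transcripts in transiently transfected HepG2, 24 h after dosing. Reporter RNA measured via RT-PCR plus capillary electrophoresis of FAM-labeled products; gain or loss relative to DMSO.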

[16] = ATG_GATA_CIS: Attagene CIS-FACTORIAL HepG2 Assay for human GATA Binding Protein (AID 2282944); conditions: HepG2 GATA cis-element reporter, Attagene multiplex mRNA; actives raise or lower the signal
Outline: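 Cells: HepG2, transiently transfected with cis-regulated reporter transcription units. Exposure: 24 h. Detection: RT-PCR plus capillary electrophoresis of FAM-labeled fragments. Analysis: bidirectional, DMSO as baseline.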

[17] = ATG_GLI_CIS: Attagene CIS-FACTORIAL HepG2 Assay for human Zinc Finger Protein GLI1 (AID 2282945); conditions: HepG2, Attagene cis-factorial reporter mRNA, GLI element; actives raise or lower the signal
Outline: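 Bidirectional curve fits relative to DMSO, using reporter mRNA levels from RT-PCR plus capillary electrophoresis. Cells were HepG2 transiently carrying cis-regulated reporter constructs, harvested 24 h after dosing.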

[18] = ATG_AP_1_CIS: Attagene CIS-FACTORIAL HepG2 Assay for human Activator Protein 1 (AP-1) (AID 2282931); conditions: HepG2 Attagene cis-factorial AP-1 reporter mRNA; actives raise or lower the signal
Outline: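 After 24 h incubation with test chemical, RNA from transfected HepG2 cells was reverse-transcribed, amplified, fluorescently labelled and digested before capillary electrophoresis. Reporters were driven by cis-regulatory promoters; activity fitted bidirectionally versus DMSO.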

[19] = ATG_EGR_CIS: Attagene CIS-FACTORIAL HepG2 Assay for human Early Growth Response 1 (EGR1) (AID 2282938); conditions: HepG2 Attagene CIS-FACTORIAL EGR reporter mRNA; actives raise or lower the signal
Outline: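 Fluorescent capillary-electrophoresis signal of reporter cDNA fragments serves as read-out. HepG2 cells bear transiently transfected cis-promoter reporter units and are exposed 24 h; gain- or loss-of-signal is fitted against DMSO.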

[20] = ATG_ERE_CIS: Attagene CIS-FACTORIAL HepG2 Assay for Estrogen Response Element (ERE) (AID 2282940); conditions: HepG2 ERE cis-reporter, Attagene RNA transcript; actives raise or lower the signal
Outline: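 After a 24 h chemical treatment, RNA from reporter-transfected HepG2 cells is reverse-transcribed, PCR-amplified and fluorescently labelled. Fragments separated by capillary electrophoresis give reporter signal; DMSO serves as negative control.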

Measured: AC50

COC(=O)c1ccc(C)cc1C1=NC(C)(C(C)C)C(=O)N1 (configuration not stated) (tested in a mixture with another compound)
inactive: [1] | [2] | [3] | [4] | [5] | [6] | [7] | [8] | [9] | [10] | [11] | [12] | [13] | [14] | [15] | [16] | [17]

O=C(O)CNc1ccccc1
active: [5] 15.1 µM
inactive: [1] | [2] | [3] | [4] | [18] | [6] | [8] | [9] | [11] | [19] | [12] | [13] | [14] | [16] | [17]

C=CCOC(=O)CCCCCC
inactive: [1] | [2] | [3] | [4] | [5] | [6] | [7] | [8] | [9] | [10] | [11] | [19] | [12] | [13] | [14] | [15] | [16] | [17]

NCC1CCCC(CN)C1 (configuration not stated)
inactive: [1] | [2] | [3] | [4] | [5] | [6] | [7] | [8] | [10] | [11] | [19] | [12] | [13] | [14] | [15] | [16] | [17]

CS(C)=O
inactive: [1] | [2] | [3] | [4] | [5] | [6] | [7] | [8] | [9] | [10] | [11] | [19] | [12] | [13] | [16] | [17]

O=C1OC2(c3ccccc31)c1ccc(O)c(Br)c1Oc1c2ccc(O)c1Br
active: [5] 56.6 µM
inactive: [1] | [2] | [3] | [4] | [6] | [7] | [8] | [9] | [10] | [11] | [12] | [13] | [14] | [15] | [16] | [17]

C[C@H](CCC(=O)NCC(=O)O)[C@H]1CC[C@H]2[C@@H]3[C@H](O)C[C@@H]4C[C@H](O)CC[C@]4(C)[C@H]3C[C@H](O)[C@]12C
inactive: [1] | [2] | [3] | [4] | [5] | [6] | [7] | [8] | [9] | [10] | [11] | [19] | [12] | [13] | [14] | [15] | [16] | [17]

CCCCCCCCc1ccc(S(=O)(=O)O)cc1
inactive: [2] | [3] | [5] | [6] | [7] | [8] | [14]
active: [1] 19.7 µM | [4] 42.1 µM | [9] 155 µM | [10] 159 µM | [11] 155 µM | [12] 157 µM | [13] 156 µM | [16] 99.5 µM | [17] 168 µM

O=C(O)CCCCCCCCC(=O)O
inactive: [1] | [2] | [3] | [4] | [5] | [18] | [6] | [8] | [9] | [11] | [19] | [12] | [13] | [14] | [15] | [16] | [17]

CCCCCCCCCCCC(=O)OCC(O)CO (configuration not stated)
inactive: [2] | [3] | [4] | [6] | [7] | [9] | [10] | [11] | [12] | [20] | [13] | [14] | [15] | [16] | [17]
active: [1] 48.2 µM | [5] 21.3 µM | [8] 100 µM

COc1ccccc1[N+](=O)[O-]
inactive: [1] | [2] | [3] | [4] | [5] | [6] | [7] | [8] | [9] | [10] | [11] | [19] | [12] | [13] | [16] | [17]

CCN(CCC#N)c1ccc(N=Nc2ccc([N+](=O)[O-])cc2)cc1
inactive: [1] | [2] | [3] | [4] | [5] | [6] | [7] | [8] | [9] | [10] | [11] | [19] | [12] | [13] | [14] | [15] | [16] | [17]

CSCCC=O
inactive: [1] | [2] | [3] | [4] | [5] | [6] | [7] | [9] | [10] | [11] | [19] | [12] | [13] | [14] | [15] | [16] | [17]
active: [8] 25.5 µM
